Bioassay records (PubChem)
Shown is part of a subset that was picked to be rich in hits.
Shiga inhibitor – inhibitors of Shiga toxin in Vero cells; Vero cells, Shiga toxin protein synthesis inhibition reporter; inhibition, % at 38.7 µM; actives 9.2% (n = 290,000); AID 2315; in the data active means inhibition mostly above about 28%, no sharp cut-off; inactive means mostly below about 43%; further: 0% is about no effect
LmPK inh – blocks Leishmania mexicana pyruvate kinase activity; AID 1721; actives 0.37% (n = 290,000); purified LmPK, Kinase-Glo ATP luminescence, 1 h; Potency, µM (doses to about 57.5 µM), for inactives: at the top dose activity change, negative = inhibition, most hits filed as inhibitors; Q27686; further: potency means the concentration at half of the fitted maximal effect; on the % scale 0 is the no-effect control and ±100 the full control effect
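Pyruvate kinase activity monitored as ATP production (luciferase luminescence). Conditions: 0.1 nM enzyme, 0.5 mM PEP, 0.1 mM ADP, 1 h, RT; normalized against uninhibited and no-enzyme wells.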
RE007 growth inh – less growth of the S. pombe RE007 Vpr strain | actives 0.21% (n = 360,000) | S. pombe RE007 Vpr strain, BacTiter-Glo ATP luminescence, 24 h | Potency, µM (titrated, usually from 92.2 µM), for inactives: top-dose activity change, negative = less growth, actives largely listed as inhibitors; active means well fitted falling curve with a large enough effect; inconclusive means small, poorly fitted or top-dose-only effect; inactive means no such curve, though single readings can be large or run the other way; further: potency means the concentration at half of the fitted maximal effect; on the % scale 0 is the no-effect control and ±100 the full control effect; nearly all actives have a fitted effect of over 50% in size
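Fission yeast RE007 carrying one integrated HIV-1 vpr copy, seeded at OD 0.01 in PMG+AL medium with 23 nL pinned compound. Grown 24 h at 30 degrees; viability read by BacTiter-Glo luminescence after 5 min.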
FBPA Giardia inh – inhibitors of Giardia lamblia fructose-1,6-bisphosphate aldolase. A8B2U2. purified Giardia FBPA. Potency, µM (top dose mostly 59.6 µM), for the others: at the highest dose activity, negative = inhibition, actives largely listed as inhibitors. actives 0.71% (n = 290,000); further: potency means the concentration at half of the fitted maximal effect; on the % scale 0 is the no-effect control and ±100 the full control effect; nearly all actives have a fitted effect of over 55% in size
Target sequence (A8B2U2 whole entry, looked up): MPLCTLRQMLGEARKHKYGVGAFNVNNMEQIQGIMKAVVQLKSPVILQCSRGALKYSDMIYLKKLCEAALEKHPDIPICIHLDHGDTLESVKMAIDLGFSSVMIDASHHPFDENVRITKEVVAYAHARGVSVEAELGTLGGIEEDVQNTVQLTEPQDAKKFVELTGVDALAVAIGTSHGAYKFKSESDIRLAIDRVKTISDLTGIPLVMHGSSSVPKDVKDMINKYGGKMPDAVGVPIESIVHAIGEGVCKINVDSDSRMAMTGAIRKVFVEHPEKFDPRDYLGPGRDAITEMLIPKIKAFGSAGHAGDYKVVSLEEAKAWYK
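Giardia FBPA (40 nM reagent) was preincubated 10 min at RT with compound (up to 57.5 uM final), then substrate plus GAPDH/TPI/NAD/arsenate coupling system with diaphorase/resazurin was added; resorufin fluorescence (525/598 nm) was read after 20 min.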
Tb PYK inh – blocks Trypanosoma brucei pyruvate kinase; Q57TT1; TbPYK enzyme, Kinase-Glo Plus ATP luminescence, 45 min; Potency, µM (doses to about 76.8 µM), inactives show at the top dose activity, negative = inhibition, actives largely listed as inhibitors; actives 0.12% (n = 410,000); AID 624173; further: potency means the concentration at half of the fitted maximal effect; on the % scale 0 is the no-effect control and ±100 the full control effect; nearly all actives have a fitted effect of over 50% in size
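Screened from lowest to highest concentration, compounds were pinned into TbPYK/substrate mixtures, and ADP (130 uM final) was added. Plates sat at room temperature for 45 min prior to Kinase-Glo Plus detection by luminescence.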
Cycloheximide cs – counter-screen hit for Shiga toxin inhibitors, cycloheximide; cell reporter, cycloheximide protein synthesis inhibition counterscreen; max response, %; actives 12% (n = 300,000); AID 2314; in the data active means max response mostly above about 13%, no sharp cut-off; inactive means mostly below about 14%; further: read at 38.3 µM for the half of the compounds with a filed dose; 0% is about no effect
Numbers without * were called inactive; ! = not active in a repeat; [ ] = another dose, or the depositor's remark. Unless noted, the call rests on the fitted dose curve; in most records, active means well fitted curve in the direction sought with a large enough effect; inconclusive means small, poorly fitted or top-dose-only effect, or another doubt; inactive means no such curve, though single readings can be large; an effect the other way counts as inactive or inconclusive.

Screening CC(=O)Oc1ccc2occ(C(=O)c3ccccc3)c2c1 returned RE007 growth inh inconclusive and Tb PYK inh -5%.
Screening CC/C=C\C[C@H](O)/C=C/C=C\C/C=C\C/C=C\CCCC(=O)O returned FBPA Giardia inh 0%.
`O=C(CSc1ccc(-c2ccccc2)nn1)Nc1ccc2c(c1)OCCO2` gave Shiga inhibitor 74*, LmPK inh -1%, RE007 growth inh -15%, FBPA Giardia inh -6%, Tb PYK inh 3% and Cycloheximide cs 79*.
For Cn1cc(SCC(=O)Nc2ccc3c(c2)OCCO3)c2ccccc21 the results were Shiga inhibitor 63*, LmPK inh 1%, RE007 growth inh 0%, FBPA Giardia inh -2%, Tb PYK inh inconclusive and Cycloheximide cs 24*.
Screening O=C(Nc1nc2ccccc2[nH]1)C1CCN(S(=O)(=O)c2cccs2)CC1 returned Shiga inhibitor 13, LmPK inh 0%, RE007 growth inh 33%, FBPA Giardia inh -6%, Tb PYK inh 5% and Cycloheximide cs 14*.
Screening Cc1cccc(N2CCN(c3ccc4cc(S(=O)(=O)N5CCC(C)CC5)ccc4n3)CC2C)c1 (centres undefined) returned Tb PYK inh 3%.
Cc1[nH]n(C(N)=S)c(=O)c1N=Nc1ccc(Br)cc1 was read as Shiga inhibitor 42*, LmPK inh 10%, RE007 growth inh -12%, FBPA Giardia inh 20%, Tb PYK inh -6% and Cycloheximide cs 27*.
CCOc1ccc(N2C=Nc3ccc(OCC)cc3C2)cc1 was read as Shiga inhibitor 48*, LmPK inh -6%, RE007 growth inh -4%, FBPA Giardia inh 6%, Tb PYK inh -5% and Cycloheximide cs 14*.
Screening CCC(NC(=O)c1cncc(Br)c1)c1ccccc1 (centres undefined) returned RE007 growth inh -4% and Tb PYK inh -1%.
Screening CCCN1C(=O)c2ccc(C(=O)Nc3ccccc3C(=O)O)cc2C1=O returned Shiga inhibitor 46, LmPK inh -4%, RE007 growth inh -9%, FBPA Giardia inh -2%, Tb PYK inh -1% and Cycloheximide cs 16*.
For Cc1ccc2nc(NC(=O)CSc3nccn3Cc3ccc(Cl)cc3)sc2c1 the results were Tb PYK inh -2%.
For O=C(Nc1ccc(O)c2c(=O)cc(-c3ccccc3Cl)oc12)c1ccc(F)cc1 the results were Shiga inhibitor 100*!, LmPK inh 7%, RE007 growth inh 14%, FBPA Giardia inh 2%, Tb PYK inh -2% and Cycloheximide cs 88*!.
Screening COc1ccc(OCCCC(=O)N2CCCc3ccccc32)cc1 returned Shiga inhibitor -7, LmPK inh 1%, RE007 growth inh 3%, FBPA Giardia inh 4%, Tb PYK inh -5% and Cycloheximide cs 6.
For COc1ccc(-c2cc(-c3n[nH]c(=S)n3-c3ccccc3Cl)[nH]n2)cc1 the results were Shiga inhibitor -6, LmPK inh -5%, RE007 growth inh -10%, FBPA Giardia inh 18%, Tb PYK inh inconclusive and Cycloheximide cs -2.
`O=C(Nc1cccc(Br)c1)Nc1nc2c(s1)CCCCCC2` gave Tb PYK inh -8%.
For CC(=O)Nc1ccc(NC(=O)/C=C/c2ccccc2)cc1 the results were Shiga inhibitor 33*, LmPK inh 1%, RE007 growth inh 2%, FBPA Giardia inh 2%, Tb PYK inh 4% and Cycloheximide cs 25*.
Screening O=C(CNC(=O)c1ccccc1C(=O)O)c1ccccc1 returned Shiga inhibitor 62*, LmPK inh -6%, RE007 growth inh -1%, FBPA Giardia inh -5%, Tb PYK inh -21% and Cycloheximide cs 49*.
O=C(CSc1nnnn1C1CCCCC1)Nc1nc2c(s1)CCCC2 was read as Shiga inhibitor 16, LmPK inh 1%, RE007 growth inh 17%, FBPA Giardia inh 0%, Tb PYK inh -4% and Cycloheximide cs 12.
For COc1ccc(-c2nc3c(c4c2C[C@H](c2ccccc2)OC4)CN(S(=O)(=O)c2ccc(NC(C)=O)cc2)CC3)c(C)c1 the results were LmPK inh 1%[11.5 µM] and FBPA Giardia inh 7%[12.9 µM].
Cc1cccn2c(=O)c3cc(C(=O)N4CCCC(C)C4)sc3nc12 (centres undefined) was read as Shiga inhibitor 25, LmPK inh 0%, RE007 growth inh -9%, FBPA Giardia inh -1%, Tb PYK inh -2% and Cycloheximide cs 19.
Screening CNc1nnc(-c2ccncc2)s1 returned Shiga inhibitor -4, LmPK inh 4%, RE007 growth inh 15%, FBPA Giardia inh 0%, Tb PYK inh -9% and Cycloheximide cs -5.
S=C(Nc1ccc2nsnc2c1)N1CCCCC1 was read as Shiga inhibitor 42*, LmPK inh -3%, RE007 growth inh -10%, FBPA Giardia inh inconclusive, Tb PYK inh -22% and Cycloheximide cs 11*.
`CCOC(OCC)c1cn(Cc2ccc3c(c2)C(=O)c2ccccc2C3=O)nn1` gave Shiga inhibitor 12, LmPK inh 0%, FBPA Giardia inh 3% and Cycloheximide cs 11.
Screening Cc1ccc(CN=C2Nc3ccccc3CS2)cc1 returned Shiga inhibitor 82*, LmPK inh inconclusive, RE007 growth inh -20%, FBPA Giardia inh 4%, Tb PYK inh -6% and Cycloheximide cs 34*.
Screening COc1ccccc1NC(=O)Nc1ccc2c(c1)nnn2C returned Shiga inhibitor 50*, LmPK inh 4%, RE007 growth inh 0%, FBPA Giardia inh -19%, Tb PYK inh -15% and Cycloheximide cs 57*.
Screening Cc1ccc(NC(=O)NCc2ccc3[nH]c(C)cc3c2)cc1 returned Shiga inhibitor 41*, LmPK inh -1%, RE007 growth inh 2%, FBPA Giardia inh -6%, Tb PYK inh 1% and Cycloheximide cs 45.
O=C(COc1ccc(F)cc1)Nc1ccccc1N1CCOCC1 was read as RE007 growth inh -24% and Tb PYK inh 0%.
For CC(C)c1cc(C(=O)Nc2cccc(Cl)c2)no1 the results were Shiga inhibitor 82*, LmPK inh inconclusive, RE007 growth inh inconclusive, FBPA Giardia inh -9%, Tb PYK inh -1% and Cycloheximide cs 30*.
For CCOc1ccc(Cl)cc1CSc1n[nH]c(C)n1 the results were Shiga inhibitor 1, LmPK inh 1%, RE007 growth inh -10%, FBPA Giardia inh -1%, Tb PYK inh 4% and Cycloheximide cs -1.
Screening O=C(CNC(=O)c1ccc(Br)cc1)c1ccccc1 returned Shiga inhibitor 29*, LmPK inh -8%, RE007 growth inh 1%, FBPA Giardia inh 7%, Tb PYK inh 1% and Cycloheximide cs 28*.
